Six compounds from PubChem BioAssay (NCATS) can be followed below.

One experiment has as its system MCC-26. The experiment can be described thus: qHTS assay to identify novel small-molecules to repurpose for Merkel cell carcinoma treatment (AID 1296009). Also: nearly all actives have a fitted effect of over 60% in size. Also: potency is read from the fitted curve at half-maximal effect. As to conditions: MCC and control cell lines, CellTiter-Glo viability, 72 h; series mostly up to 46 µM. The gist of the method:
(§1)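 qHTS format: cells treated with library compounds in DMSO across 8 (NPC) or 11 (MIPE) concentrations. Readout after 72 hr at 37 degree celsius was CellTiter-Glo luminescence.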

A further experiment has as its system MKL-1. The description is as above. As to conditions: MCC and control cell lines, CellTiter-Glo viability, 72 h; series mostly up to 46 µM. The gist of the method:
as §1
For orientation: ATP-based viability assays read luminescence as a measure of living cells.

The next experiment has as its system MKL-2. The description is as above. Particulars: MCC and control cell lines, CellTiter-Glo viability, 72 h; series mostly up to 46 µM. In short, it runs like this: as §1
In another experiment the test system is NIH3T3. The description is as above. Particulars: MCC and control cell lines, CellTiter-Glo viability, 72 h; at 44.8 µM (top of the series) unless noted. The gist of the method:
as §1

The subject of a further experiment is UISO. Described as above. Particulars: MCC and control cell lines, CellTiter-Glo viability, 72 h; series mostly up to 46 µM. The gist of the method: as §1
The test system of the next experiment is WaGa. Described as above. Particulars: MCC and control cell lines, CellTiter-Glo viability, 72 h; series mostly up to 46 µM. In short, it runs like this: as §1
A further experiment deals with C33A. In words: Primary qHTS to identify gynecologic anti-cancer compounds using libraries of approved drugs and bioactive compounds (AID 1345084). Also: nearly all actives have a fitted effect of over 55% in size. Particulars: Gynecologic cancer cell panel viability, ATPlite luminescence, 48 h; series mostly up to 57.5 µM. In short, it runs like this: (§2)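 Five-point cytotoxicity, 48 h drug exposure at 37 C, 5% CO2, on cells seeded 16 h beforehand. ATP content read by ATPlite luminescence.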
In general terms: Quantitative high-throughput screening tests each substance at several concentrations.

Another experiment deals with CAOV3. The experiment is described as above. As to conditions: Gynecologic cancer cell panel viability, ATPlite luminescence, 48 h; series mostly up to 57.5 µM. The gist of the method: as §2
For a further experiment, the system named is CASKI. The experiment is described as above. Particulars: Gynecologic cancer cell panel viability, ATPlite luminescence, 48 h; series mostly up to 57.5 µM. The gist of the method: as §2
The next experiment has as its system Es-2. The experiment is described as above. Particulars: Gynecologic cancer cell panel viability, ATPlite luminescence, 48 h; series mostly up to 57.5 µM. In short, it runs like this:
as §2

The next experiment has as its system HeLa. Described as above. Particulars: Gynecologic cancer cell panel viability, ATPlite luminescence, 48 h; series mostly up to 57.5 µM. In short, it runs like this: as §2
The next experiment relates to Hek293T. Described as above. As to conditions: Gynecologic cancer cell panel viability, ATPlite luminescence, 48 h, control line for the selectivity index; series mostly up to 57.5 µM. In short, it runs like this:
as §2

The subject of the next experiment is JEG-3. The experiment is described as above. As to conditions: Gynecologic cancer cell panel viability, ATPlite luminescence, 48 h; series mostly up to 57.5 µM. The gist of the method: as §2
Another experiment deals with OV90. Described as above. As to conditions: Gynecologic cancer cell panel viability, ATPlite luminescence, 48 h; series mostly up to 57.5 µM. In short, it runs like this: as §2
The next experiment relates to PA-1. The description is as above. Particulars: Gynecologic cancer cell panel viability, ATPlite luminescence, 48 h; series mostly up to 57.5 µM. In short, it runs like this: as §2
The next experiment relates to SKOV3. The experiment is described as above. As to conditions: Gynecologic cancer cell panel viability, ATPlite luminescence, 48 h; series mostly up to 57.5 µM. In short, it runs like this:
as §2

For another experiment, the system named is Tov-21-G. Described as above. Particulars: Gynecologic cancer cell panel viability, ATPlite luminescence, 48 h; series mostly up to 57.5 µM. In short, it runs like this: as §2
For the next experiment, the system named is Tov112D. Described as above. Particulars: Gynecologic cancer cell panel viability, ATPlite luminescence, 48 h; series mostly up to 57.5 µM. The gist of the method:
as §2

Experiment [1] can be described thus: Drug repurposing screens with cells derived from glioblastoma tumor samples (AID 1345199). Also: nearly all actives have a fitted effect of over 40% in size. Particulars: GBM patient neurospheres viability, ATP luminescence, 48 h. In short, it runs like this: (§3)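 Four patient lines of CD133+ GBM neurospheres were screened at several concentrations; hits were retested in those lines plus three slower-growing GBM lines, using 48-hour treatment and ATP-based viability.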

The next experiment deals with astro. Described as above. As to conditions: viability, ATP luminescence, 48 h; series mostly up to 45.9 µM. In short, it runs like this:
as §3

Where [2] appears, read: at 45.9 µM (top of the series), tumour line B.
Setting [3] is: at 45.9 µM (top of the series), tumour line D.
Where [4] appears, read: at 46 µM (top of the series), tumour line A.
The mark [5] stands for this setting: at 46.1 µM (top of the series), tumour line C.

Structures are written as SMILES. Values joined by “and” are separate entries in the source; they are usually repeats but may differ in a detail not shown here. Identical values can stand only once. Records with an inconclusive call do not appear. A structure can be active in one record and inactive in another. Active and inactive are the calls of the source. Calls follow the shape of the dose curve; as a rule, active = well fitted curve in the direction sought with a large enough effect; inconclusive = small, poorly fitted or top-dose-only effect, or another doubt; inactive = no such curve, though single readings can be large; an effect the other way counts as inactive or inconclusive.
% is scaled to controls: 0 for no effect and ±100 for the full control effect.

`O=C(O)CCn1c2c(c3ccccc31)C[C@H](NS(=O)(=O)c1ccc(F)cc1)CC2`: the Potency result in the experiment with MCC-26, in the experiment with MKL-1, with MKL-2, in the experiment on UISO, in the experiment on WaGa and in the experiment on C33A was “inactive” in each case. The Potency result with CAOV3, in the experiment on CASKI, with Es-2, in the experiment on HeLa, with Hek293T and in the experiment on JEG-3 was “inactive” each time. Moreover, the Potency result with OV90, in the experiment on PA-1, in the experiment with SKOV3, in the experiment with Tov-21-G, with Tov112D and with astro was “inactive” throughout. Also, in the experiment with NIH3T3, the result was inactive. In addition, the activity, negative = cell killing is -3.62% (inactive) in experiment [1] (setting [2]), -7.83% (inactive) in [1] (setting [3]), -16.4% (inactive) in experiment [1] (setting [4]) and -18.1% (inactive) in [1] (setting [5]).

For the compound `CCn1cc(C(=O)O)c(=O)c2cc(F)c(N3CCN(C)CC3)cc21`, the Potency entry in the experiment with MCC-26, in the experiment with MKL-1, in the experiment with MKL-2, with UISO, in the experiment with WaGa and in the experiment with C33A was “inactive” throughout. The Potency entry in the experiment on CAOV3, with CASKI, in the experiment with Es-2, in the experiment with HeLa, in the experiment with Hek293T and in the experiment on JEG-3 was “inactive” in each case. Further, the Potency entry in the experiment on OV90, with PA-1, in the experiment with SKOV3, with Tov-21-G, in the experiment with Tov112D and in the experiment on astro was “inactive” in each case. Besides, the outcome with NIH3T3 was “inactive [at 17.4 µM]”. In addition, the activity, negative = cell killing was -12.6% (inactive) in experiment [1] (setting [2]), -0.981% (inactive) in [1] (setting [3]) and -19.8% (inactive) in experiment [1] (setting [5]).

In the case of `O=C(NCC1CN(c2ccc(N3CCOCC3=O)cc2)C(=O)O1)c1ccc(Cl)s1` (stereo not drawn), the Potency result in the experiment with MCC-26, with MKL-1, in the experiment on MKL-2, with UISO, in the experiment with WaGa and in the experiment with C33A was “inactive” throughout. For the same compound, the Potency entry in the experiment with CAOV3, in the experiment on CASKI, in the experiment on Es-2, with Hek293T, with JEG-3 and in the experiment on OV90 was “inactive” throughout. Also, the Potency result in the experiment with PA-1, with SKOV3, in the experiment on Tov-21-G and in the experiment on Tov112D was “inactive” in each case. For the same compound, the outcome in the experiment on NIH3T3 was inactive.

Consider `O=c1cc(O)c(Cl)c[nH]1`, for which the Potency result with MCC-26, in the experiment with MKL-1, in the experiment on MKL-2, with UISO, in the experiment with C33A and in the experiment with CAOV3 was “inactive” throughout. Moreover, the Potency entry in the experiment with CASKI, in the experiment on Es-2, in the experiment on HeLa, with Hek293T, in the experiment on JEG-3 and in the experiment with OV90 was “inactive” in each case. Further, the Potency entry in the experiment with SKOV3, in the experiment with Tov-21-G, in the experiment on Tov112D and with astro was “inactive” throughout. The result with NIH3T3 was inactive. Also, in the experiment on WaGa, the Potency entry is “inactive and 8.33 µM (active)”. The activity, negative = cell killing in [1] (setting [2]) was -16% (inactive); in [1] (setting [3]), 7.88% (inactive); in [1] (setting [4]), -15.8% (inactive); in [1] (setting [5]), -29.9% (inactive).

`Cc1oc(=O)oc1CN1CCN(c2cc3c(cc2F)c(=O)c(C(=O)O)c2n3C(C)S2)CC1` (stereo not drawn): the Potency entry in the experiment on MCC-26, in the experiment on MKL-1, in the experiment with MKL-2, in the experiment on UISO, in the experiment with WaGa and in the experiment on C33A was “inactive” in each case. In addition, the Potency entry with CAOV3, in the experiment with CASKI, with Es-2, in the experiment on HeLa, with Hek293T and in the experiment with JEG-3 was “inactive” in each case. Moreover, the Potency result with OV90, with PA-1, in the experiment with Tov-21-G, in the experiment on Tov112D and with astro was “inactive” each time. Also, the call with NIH3T3 was inactive. Besides, the activity, negative = cell killing is -20.2% (inactive) in [1] (setting [2]), 7.6% (inactive) in experiment [1] (setting [3]), -22.8% (inactive) in experiment [1] (setting [4]) and -0.513% (inactive) in [1] (setting [5]).

In the case of `Cn1nnc2c(C(N)=O)ncn2c1=O`, the Potency result with MCC-26, in the experiment with MKL-1, in the experiment on MKL-2, in the experiment with UISO, with WaGa and with C33A was “inactive” in each case. In addition, the Potency entry in the experiment with CAOV3, with CASKI, in the experiment on Es-2, in the experiment with Hek293T, in the experiment on JEG-3 and with OV90 was “inactive” each time. Besides, the Potency entry in the experiment on PA-1, in the experiment on SKOV3, with Tov-21-G, in the experiment with Tov112D and with astro was “inactive” in each case. Besides, the result in the experiment on NIH3T3 was inactive. Further, the activity, negative = cell killing is -3.24% (inactive) in [1] (setting [2]), -16.1% (inactive) in experiment [1] (setting [3]), -21.4% (inactive) in experiment [1] (setting [4]) and -14.3% (inactive) in experiment [1] (setting [5]).
